Screens (PubChem BioAssay)
Nrf2 inh: inhibitors of Nrf2 signaling | hit rate 2.1% among 360,000 | Potency, µM (doses to about 46 µM), for the others: at the top dose activity change, negative = inhibition, actives largely listed as inhibitors | AID 504444 | A549 ARE-Fluc reporter, luciferase luminescence, 18-24 h; note: potency is the fitted concentration of half-maximal effect; % is set by controls: 0 for no effect and ±100 for the full control effect; nearly all actives have a fitted effect of over 60% in size
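Reporter: ARE-Fluc in A549. Exposure: 18-24 h, 37 °C, 5% CO2, 5% FBS OPTI-MEM. Readouts: fluorescent cytotoxicity (CellTiter-Fluor), then luminescent Nrf2 signal after BugLite.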
ATXN2 expr inh: ATXN2 expression inhibition. HEK-293 ATXN2-luciferase reporter, luminescence, 24 h. hit rate 0.72% among 360,000. Potency, µM (highest dose often 57 µM), for the others: at the highest dose activity change, negative = inhibition, most hits filed as inhibitors; note: potency is the fitted concentration of half-maximal effect; % is set by controls: 0 for no effect and ±100 for the full control effect; nearly all actives have a fitted effect of over 55% in size
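qHTS (up to 57 uM final) was run with 24 h compound exposure of reporter cells at 37 °C. Each well was multiplexed: SteadyGlo luminescence measured ATXN2-luciferase expression after a fluorogenic Gly-Phe-AFC viability readout (25 uM final).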
ATXN viability: viability counter-screen for ATXN expression inhibitors; Potency, µM (highest dose often 56.7 µM), most hits filed as cytotoxic; S2 cells (HEK-293 line with an ATXN2-luciferase reporter) viability, CellTiter-Fluor protease fluorescence, 24 h; AID 651635; hit rate 0.49% among 400,000; note: potency is the fitted concentration of half-maximal effect; nearly all actives have a fitted effect of over 40% in size
A549 tox: A549 cytotoxicity, counter-screen for Nrf2 inhibitors. A549 ARE-Fluc cells, CellTiter-Fluor viability, 18-24 h. Potency, µM (titrated, usually from 46 µM), for inactives: at the top dose activity change, negative = cytotoxicity, most hits filed as inhibitors. hit rate 0.16% among 390,000. AID 504648; note: potency is the fitted concentration of half-maximal effect; % is set by controls: 0 for no effect and ±100 for the full control effect
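A549 ARE_Fluc cells in 5% FBS OPTI-MEM were exposed to compounds in concentration-response for 18-24 h at 37 deg C. Viability was read by CellTiter-Fluor fluorescence (Ex 405/Em 525) after 30 min, before the luciferase read.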
Nrf2 ARE act: Nrf2 pathway activation. AREc32 ARE-luciferase reporter (MCF7-derived line), luminescence, 24 h. AID 624171. Potency, µM (titrated, usually from 46.1 µM), inactives show at the top dose activation, actives largely listed as activators. hit rate 0.31% among 410,000; note: potency is the fitted concentration of half-maximal effect; % of control where 0% means no effect; nearly all actives have a fitted effect of over 65% in size
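AREc32_Fluc, 1000 cells/well, OPTI-MEM + 5% FBS, o/n 37 deg C 5% CO2; 23 nL cpd by pin tool, 24 hr; Steady-Glo 30 min RT, luminescence.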
EBOV S4 ratio: Ebola virus entry blockers, screen 4 ratio channel | AC50, µM | hit rate 79% among 170 | shares compounds with ATXN2 expr inh | Ebola pseudovirus entry assay, ratio channel; calls by dose curve
EBOV entry S4 bl: Ebola entry inhibition, blue channel, screen 4. shares compounds with ATXN2 expr inh. Ebola virus entry assay, blue channel fluorescence ratio; Channel: blue. calls only. 170 tested, under 10 active; call rule not given here
EBOV S4 green: Ebola entry inhibition, green channel, screen 4. Ebola virus entry reporter assay, green fluorescence channel; Channel: green. calls only. AID 1117316. 170 tested, under 10 active. shares compounds with ATXN2 expr inh; call rule not given here
Starred values were filed as active, the others as inactive; i = inactive; u = inconclusive; x = no result shown; [ ] = another dose, or the depositor's remark. Only a sample is shown. Unless noted, calls come from the whole dose curve; as a rule, active = well fitted curve in the direction sought with a large enough effect; inconclusive = small, poorly fitted or top-dose-only effect, or another doubt; inactive = no such curve, though single readings can be large; an effect the other way counts as inactive or inconclusive.

SMILES	Nrf2 inh	ATXN2 expr inh	ATXN viability	A549 tox	Nrf2 ARE act	others
C[C@]1(O)CC[C@H]2[C@@H]3CCC4=CC(=O)CC[C@]4(C)[C@@]3(F)[C@@H](O)C[C@@]21C	-26%	5%	i	-4%	-1%
CCN1CCN(S(=O)(=O)c2ccc(Cl)c(C(=O)Nc3ccc(C(=O)N(CC)CC)cc3)c2)CC1	u	6%	i	-8%	0%
CC(C)(C)OC(=O)c1ncn2c1[C@@H]1CCCN1C(=O)c1c(Br)cccc1-2	x	7%	i	x	x
COC(=O)C1=C(c2cc3ccccc3s2)C[C@@H]2CC[C@H]1N2C(=O)N1CCCCC1	u	-32%	u	0%	5%
CC(C)(C)C(=O)N1Cc2cc(N3CCCCC3)ccc2-n2nncc2C1	x	-1%	i	x	0%
CC(=O)Oc1ccc2c3c1O[C@H]1[C@@H](OC(C)=O)C=C[C@H]4[C@@H](C2)N(C)CC[C@@]341	x	x	i	x	x
CCOc1ccc2nc(N3CCC(C(=O)Nc4ccc(Br)cc4F)CC3)sc2c1	u	x	x	2%	-1%
Cc1cccc(Cn2cccc(C(=O)Nc3ccc(F)cc3F)c2=O)c1	x	-11%	i	-15%	0%
COc1ccc(C2=NCC(=O)N(CC(=O)NCc3ccco3)c3sc4c(c32)CCCC4)cc1OC	u	8%	u	-7%	0%
Cc1nn(CC(C)C)c(Cl)c1C(=O)O	-12%	-6%	u	-1%	0%
CC1=C(C)CC2(C(=O)NC(=S)NC2=O)C(C)C1 (configuration not stated)	5%	9%	u	-6%	0%
CCCCSP1(=S)NCCCN1	8%	0%	i	2%	0%
CNC(=O)Oc1cccc(-c2cn3cc(Cl)ccc3n2)c1	u	-41%	i	1%	u
C[C@H]1CC[C@H]2NCCN[C@H]2C1	3%	-10%	i	0%	-1%
COc1cc(CC(C)N)c(OC)cc1I (configuration not stated)	-11%	-5%	i	-20%	1%
COc1ccc(C(=O)CN2CCCCC2)cc1	1%	-3%[11.3 µM]	i	5%	0%
O=C(O)c1ccc2[nH]cc(CCCCN3CC=C(c4ccccc4)CC3)c2c1	x	-3%	i	x	x
C=CCn1c(O)c(C=Nc2c(C)n(C)n(-c3ccccc3)c2=O)c(=O)[nH]c1=O	18%	x	i	2%	3%
Cc1oc(-c2ccccc2)nc1CN1C(=O)CN=C(c2ccccc2)c2ccccc21	-8%	2%	i	2%	0%
NCCCC(O)(P(=O)(O)O)P(=O)(O)O	x	0%	i	x	x	EBOV S4 ratio=i;EBOV entry S4 bl=i;EBOV S4 green=i
O=[N+]([O-])c1cccc2c([N+](=O)[O-])cccc12	10%	-4%	i	0%	0%
O=C1NCN(c2ccccc2)C12CCNCC2	x	-9%	i	9%	2%
O=C(NCc1ccc(Cl)cc1)C1CCCN(C(=O)c2cnn(-c3ccc(F)cc3)c2-n2cccc2)C1 (configuration not stated)	u	x	x	-11%	1%
CCOc1ccccc1CN(CCc1ccc2c(c1)OCO2)Cc1ccc(CC)cc1	17%	-14%	i	-3%	4%
OC(CNCc1ccccc1)c1ccc(Cl)cc1 (configuration not stated)	12%	-11%	i	-6%	4%
CCC1CN1P(=S)(N1CC1CC)N1CC1CC (configuration not stated)	-18%	-13%	i	-3%	0%
